Measurements taken from ChEMBL document CHEMBL3988442, “University of Dundee, Small-Polar-MMV Screening Library” (2021).
Out of some 48,000 compounds screened, about 13,000 (27%) showed an effect of 50% or more. This is one part of the list.

tested on: Wolbachia pipientis; assay: Anti-Wolbachia Cell-Based Screen; assay type: functional; design: scale not given: in the data most compounds retested in dose-response had high values; conditions: 5 µM

| Compound | Percent Effect |
| --- | --- |
| CS(=O)(=O)NCC(=O)NC1(c2ccc(Cl)c(Cl)c2)CC1 | -6.64% |
| Cc1ccc(NC(C)C(=O)NCc2cccs2)cc1Cl (centres undefined) | -17.21% |
| CC(CNS(C)(=O)=O)c1ccc(F)c(F)c1 (centres undefined) | 0.4429% |
| COc1cc(CNC2CCCN(c3ncccn3)C2)cc2c1OCO2 (centres undefined) | -8.887% |
| CN1CC2(CCN(C(=O)Cc3ccccn3)CC2)OCC1=O.O=C(O)C(F)(F)F | 23.75% |
| CCn1cc(CN2CCc3nc(-c4ccccn4)nc(O)c3C2)cn1 | 107.7% |
| O=C(NCCc1ccccc1)C1CCN(C(=O)Cn2cncn2)C1 (centres undefined) | 175.5% |
| CN(CCCOc1ccccc1)S(=O)(=O)N1CCOCC1 | 2.231% |
| CNC(=O)c1ccc(OC2CCN(S(C)(=O)=O)CC2)c(Cl)c1 | -16.21% |
| O=C(c1csc(-c2cccs2)n1)N1CCN2CCCCC2C1 (centres undefined) | 1.576% |
| O=C1CCC(C(=O)N2CCOC(Cc3ccc(F)cc3)C2)=NN1 (centres undefined) | -6.141% |
| O=S(=O)(c1ccccc1)N1CCN(CCn2ccnc2)CC1 | -17.14% |
| CCC(C)(C)C1CCCN1C(=O)c1coc(S(=O)(=O)NC)c1 (centres undefined) | 25.9% |
| COc1cccc(N2CCN(Cc3ncc[nH]3)CC2=O)c1 | -4.353% |
| CC(O)CN1CCN(Cc2nnc(C3CC3)o2)CC1 (centres undefined) | 3.93% |
| Cn1ccnc1-c1noc(NCc2ccc(Br)cc2)n1 | 0.2508% |
| Cn1ncc2ccc(C3CCCN(Cc4cccs4)C3)nc21 (centres undefined) | 161.9% |
| Cc1nc(CN2CCC3(CCCO3)CC2)c2ccccn12 | 20.84% |
| c1ccc(CCN2CCN(c3ccc4nncn4n3)CC2)cc1 | 80.05% |
| CCN1C[C@H]2CCN(C(C)=O)CC[C@H]2S1(=O)=O | 7.241% |
| CC(C)CC(=O)N1CCCn2cnc(CN3CCCC3=O)c2C1 | 1.077% |
| O=C(c1coc(CN2CCN(c3ccccc3F)CC2)n1)N1CC=CC1 | -19.74% |

| Compound | Percent Effect |
| --- | --- |
| CN(C)[C@@H]1COC[C@@H]2CN(Cc3ccc4c(c3)OCO4)C[C@@H]21.O=C(O)C(F)(F)F.O=C(O)C(F)(F)F | -14.92% |
| O=C(N[C@@H]1CCN(c2nc3ccccc3o2)C[C@H]1O)c1cnccn1 | 6.046% |
| O=C(NCC1COCc2c(-c3cccnc3)nnn2C1)c1cccs1.O=C(O)C(F)(F)F (centres undefined) | -12.79% |
| CN(C)CCn1c2c(ccc1=O)CC(NCc1cnn(C)c1)CC2.O=C(O)C(F)(F)F.O=C(O)C(F)(F)F (centres undefined) | 92.68% |
| CCn1ccnc1CN1CCN(c2nc(C)cc(OC)n2)CC1 | -15.82% |
| N#Cc1ccccc1OCCN1CCCCC1C(=O)N1CCOCC1 (centres undefined) | 9.052% |
| CN(CCCc1nccn1C)C(=O)C1CCN(C(=O)C2CCCC2)CC1 | -7.854% |
| Cn1ccc2c(cnc3nc(-c4ccncc4)nn32)c1=O | 109.5% |
| Cc1nc(C2CCN(CC(=O)NC3CC3)CC2)cc(N2CCOCC2)n1 | -4.261% |
| COC(=O)c1sccc1S(=O)(=O)N1CCC(Oc2cnccn2)CC1 | 2.794% |
| CS(=O)(=O)c1ncc(CN2CCCC(C(N)=O)C2)n1CC1CCCCC1 (centres undefined) | 6.801% |
| CNS(=O)(=O)c1ccc(C(=O)N2CCCC2c2ccccc2C)o1 (centres undefined) | 116.1% |
| Cc1nn2cc(CCNC(=O)c3cc(C(C)C)nn3C)nc2s1 | -16.47% |
| CCc1oc(C(=O)NCCc2nc(C(=O)O)cs2)cc1CN1CCCC1 | 10.42% |
| CC(C)CC(CCO)CNC(=O)N1CCC1(C)C (centres undefined) | -13.05% |
| Cc1noc(Cl)c1CC(=O)NCCOc1ccc(F)cc1F | 16.27% |
| CCOC(=O)CNC(=O)Cn1c(-c2ccoc2)nc(C)c1C | 117% |
| O=C(NCc1cn2cccnc2n1)C1CC(=O)N(Cc2cccnc2)C1 (centres undefined) | -8.48% |
| Cc1noc(-c2ccc(N(C)Cc3ccncc3C)nc2)n1 | -8.712% |
| CCc1nc(C)sc1CN1CCc2[nH]nc(-c3ccc(F)c(F)c3)c2C1 | 80.67% |
| CCCS(=O)(=O)N1CCC2(CC1)CCn1c(-c3cnn(C)c3)cnc12.O=C(O)C(F)(F)F | -1.785% |
| CN(C)C1Cc2ccccc2N(S(=O)(=O)c2cccc(C#N)c2)C1 (centres undefined) | -17.15% |

| Compound | Percent Effect |
| --- | --- |
| COC(=O)c1ccc(CNC(=O)Cc2csc(C(C)=O)c2)cc1 | 12.04% |
| COCC1CN(Cc2ccc(C)o2)Cc2ncn(CC3CC3)c21 (centres undefined) | 4.542% |
| CCC(C)NC(=O)NCc1cc2n(n1)CCCN(C1CCCCC1)C2 (centres undefined) | 123% |
| CN(C)c1cc(CNC(=O)Nc2nnc(C3CC3)s2)ccn1 | 137.2% |
| CC(C)OCCC(=O)Nc1cc(C(=O)N(C)C(C)C)ccc1Cl | -18.48% |
| CCc1ccc(C2COCCN2C(=O)Nc2cc(C)on2)o1 (centres undefined) | -5.597% |
| c1cnc(NCc2noc3c2CN(c2cnccn2)CC3)nc1 | 99.25% |
| Cc1[nH]nc(CCC(=O)N2CCOC(CCc3ccccc3)C2)c1C (centres undefined) | -1.139% |
| COc1ccc2c(c1)nc1n2[C@@H](CNCc2cnn(C)c2)COC1 | 1.636% |
| CC1(C)CN(C(=O)c2cc(F)cc3[nH]cnc23)CCS1 | 94.05% |
| CCS(=O)(=O)CCN1CCN(C(C)c2cccnc2)CC1 (centres undefined) | 4.9% |
| COCc1cncc2c1CCN(C(=O)c1ccc(C#N)cc1)C2.O=C(O)C(F)(F)F | 122.8% |
| CCCC(=O)NC1CCCN(c2cncc(Br)c2)C1 (centres undefined) | 2.547% |
| CC[C@H](C)[C@H](N)C(=O)N1CC(=O)c2sc(NCc3ccccc3)nc2C1 | 97.62% |
| CC(NC(=O)CCn1cccn1)c1cccs1 (centres undefined) | -33.21% |
| CNC(=O)CN1CC[C@H]2CN(C(=O)c3ccccc3C)C[C@H]2C1.O=C(O)C(F)(F)F | 117.7% |
| O=C(O)c1ccnc(-c2ccnc(NCCc3nc4c(s3)CCC4)n2)c1 | -20.67% |
| Cc1cccc(CN2Cc3[nH]nc(COCCO)c3C2)n1.O=C(O)C(F)(F)F | -6.746% |
| COCc1nccc(C2CCCN(Cc3ccc(C#N)cc3)C2)n1 (centres undefined) | -15.32% |
| CN(C)CC(=O)N1Cc2ncn(C)c2C(COCC2CCOCC2)C1 (centres undefined) | 11.09% |
| CCOc1ccc(-c2ccnc(C3CC3)n2)cc1C(=O)O | 5.09% |
| O=C(Cc1ccc2c(c1)OCC2)Nc1nn[nH]n1 | 216.7% |

| Compound | Percent Effect |
| --- | --- |
| Cc1ccc2occ(CN3CCN(c4ncccn4)CC3)c(=O)c2c1 | -23.78% |
| CC(=O)N1CCc2[nH]nc(C(=O)N3CC=CC3)c2C1 | -70.9% |
| Cn1ccnc1C1CCN(C(=O)COCC(F)(F)C(F)F)CC1 | -2.138% |
| COCC(=O)N(Cc1cccc(C)c1)Cc1ccccc1OC | -10.99% |
| Cn1cccc1C(O)CNC(=O)COc1ccccc1F (centres undefined) | -2.595% |
| Cc1cc(F)ccc1C(=O)N1CCN(C)C2(CCC(=O)N(C)CC2)C1 (centres undefined) | 91.8% |
| CCc1cn[nH]c1C1CCN(C(=O)c2cc(C(C)=O)c(C)[nH]c2=O)CC1 | 3.575% |
| Cc1cc(C(=O)N2C[C@H](CO)C[C@H](CN3CCOCC3)C2)cnc1C | 8.759% |
| Cc1cc(C)n(CC2CCCN2C(=O)c2ccc3c(c2)OCO3)n1 (centres undefined) | 14.69% |
| CC(=O)c1cccc(OC(C)C(=O)Nc2cnn(CCN(C)C)c2)c1 (centres undefined) | -1.957% |
| CN(C)S(=O)(=O)N1CCC2(COCc3cnc(-c4cccnc4)nc32)C1 (centres undefined) | 117.1% |
| CSCc1noc(CN(C)C(C)c2nc(C)sc2C)n1 (centres undefined) | -2.011% |
| COc1ccc(-c2cc(C3CCCNC3)ccn2)cc1.Cl (centres undefined) | 198.3% |
| Cc1cccc(S(=O)(=O)N2CCC3(CC2)CC(N(C)C)CO3)c1 (centres undefined) | -10.34% |
| O=C(c1cc(F)cc(F)c1)N1CCC2(CC1)CC2 | 32.79% |
| Cc1ccc(-c2cc(CN(CC(N)=O)CC(C)C)on2)cc1 | -24.63% |
| O=C(N1CCN(CCO)CC1)C1(O)Cc2ccccc2C1 | -5.424% |
| CN(C)c1nc(N2CCCC2)nc2c1CCN(Cc1nccn1C)CC2.O=C(O)C(F)(F)F | 102.1% |
| CN(C)c1ccccc1C(=O)N1CCOC2(CNCCOC2)C1 (centres undefined) | -52.05% |
| O=C(c1cccs1)N1CCC2(CC1)CC(Oc1ccccc1)CO2 (centres undefined) | 6.178% |
| O=S(=O)(c1ccccc1Cl)N1CCc2nc(C3CCNCC3)ncc2C1 | -5.628% |
| CCOCC(=O)NCCn1ccc(-c2ccccn2)n1 | 107% |

| Compound | Percent Effect |
| --- | --- |
| CCCc1nc(CN(CC)C(=O)c2ccc3ncsc3c2)no1 | -3.567% |
| CCS(=O)(=O)N1CCC2(CC1)CN(Cc1ccccn1)C(=O)CO2.O=C(O)C(F)(F)F | -5.616% |
| Cc1cc(CN(C)C(=O)CN2CC3(CCNCC3)OC2=O)no1 | -10.43% |
| CC(C)=CCN1CC2(CCN(Cc3cccc(C#N)c3)CC2)CC1=O | 0.9714% |
| CN(C)c1ccc(-c2ccnc3c2ccn3C)nn1 | -43.13% |
| O=C(Cc1ccccc1Cl)NCCN1CCC(c2cccs2)CC1 | 167.3% |
| CC(C)OCCCNC(=O)CS(=O)(=O)Cc1ccc(Cl)c(Cl)c1 | -2.776% |
| Cc1cnn(C2CCCN(C(=O)Cc3cn4ccccc4n3)C2)c1 (centres undefined) | 14.59% |
| Cc1nc(CN(C)C(=O)CN(C)C)nc2c1CCC(=O)N2CCC(C)C | 66.01% |
| CO[C@@H]1CCN(c2ncc(F)cn2)[C@H]1Cc1cnn(C)c1 | 112% |
| CCC1CN(C(=O)c2ccccc2C#N)CCN1C(C)C (centres undefined) | -3.955% |
| CN(Cc1ccc(N(C)C)cc1)C(=O)NCc1nnc2n1CCC2 | 115.6% |
| Cc1cccc(OCc2nnc(SCC3CCCN(C)C3)o2)c1 (centres undefined) | 17.13% |
| CC(C)N1CCC(Cc2cncc(-c3cc(F)ccc3C(=O)O)n2)CC1 | 98.45% |
| Cn1nnc2c1CCN(Cc1ccncc1)C2COCc1ccccc1.O=C(O)C(F)(F)F.O=C(O)C(F)(F)F (centres undefined) | 7.235% |
| Cc1cc(NCCO)nc(N2CCCC2)c1C#N | -1.529% |
| O=C(CCc1cccnc1)N(Cc1ccsc1)CC1CCCO1 (centres undefined) | -15.29% |
| Cn1ccnc1SCCNC1CCN(c2ncccn2)CC1 | 12.3% |
| NC(=O)c1cnc(NC2CCN(C(=O)C3CC3)CC2)c(Cl)c1 | 4.189% |
| O=C1OCCC1N1CCN(c2ccccn2)CC1 (centres undefined) | 0.5958% |
| Cc1ncc(CNC(=O)Nc2cc(C(F)(F)F)c[nH]c2=O)s1 | -11.29% |
